# Screening data as filed in PubChem.
# This is a sample that favours compounds with a hit; in the whole collection about 19% have one here.
# DT40 TDP1 no CPT: qHTS for Inhibitors of human tyrosyl-DNA phosphodiesterase 1 (TDP1): qHTS in cells in absence of CPT. 420,000 compounds, 15% hits. Potency, µM (series often up to 46.2 µM), inactives show at the top dose activity change, negative = growth inhibition, usual class: inhibitors. DT40 Tdp1-/- hTDP1 cells, no CPT, ATP luminescence, 48 h; also: nearly all actives have a fitted effect of over 55% in size
#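 Growth of hTDP1-complemented DT40 Tdp1-knockout cells is measured by ATP luminescence after at least 48 hr compound exposure at 37 °C, with DMSO substituting for the 20 nM CPT used in the parallel screen.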
# HT1080NT lethal: kills 2HG-producing HT-1080-NT fibrosarcoma cells. HT-1080-NT fibrosarcoma viability, CellTiter-Glo ATP luminescence, 48 h. Potency, µM (series often up to 46.1 µM), inactives show at the top dose activity, negative = less viability, hits mostly cytotoxic. 360,000 compounds, 1.6% hits;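 also: NT is the 2HG producing partner of a matched IDH1 knockdown line; 0% = DMSO-treated cells and -100% = media-only wells without cells; nearly all actives have a fitted effect of over 55% in size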
#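 Viability of the 2HG-overproducing fibrosarcoma line after 48 hours of compound exposure at 37 degrees C was determined by luminescence with CellTiter-Glo, and concentration-effect curves were then fitted and categorized.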
# HT1080 IDH1KD tx: toxicity to HT-1080 IDH1 knockdown cells (counter line); AID 686971; 360,000 compounds, 2% hits; HT-1080 IDH1 knockdown viability, ATP luminescence, 48 h; Potency, µM (highest dose often 46.1 µM), inactives show at the top dose activity, negative = toxicity, hits mostly cytotoxic;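 also: 0% = DMSO wells and -100% = cell-free medium wells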
#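 Luminescent ATP read-out (CellTiter-Glo, 10 min at room temperature) after 48 h compound exposure at 37 °C gave viability of IDH1-knockdown HT-1080 cells. Activity was normalised to DMSO and cell-free wells, then fitted as concentration-response curves.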
# KB-V1 MDR tox: KB-V1 MDR subline cytotoxicity; KB-V1 MDR cells viability, CellTiter-Glo, 72 h; Potency, µM (top dose mostly 46.1 µM), most hits filed as cytotoxic; 400,000 compounds, 3.4% hits; AID 1347076; also: nearly all actives have a fitted effect of over 60% in size
#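 KB-V1, DMEM (no phenol red) + 10% FBS; cpd pin-transferred, titration series; 72 h, 37 degrees C; CellTiter-Glo, luminescence. Data normalized, curve-fit.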
# KB-3-1 cytotox: kills parental KB-3-1 adenocarcinoma cells | AID 1347075 | 400,000 compounds, 1.4% hits | Potency, µM (doses to about 46.1 µM), hits mostly cytotoxic | KB-3-1 viability, CellTiter-Glo ATP luminescence, 72 h; also: nearly all actives have a fitted effect of over 60% in size
#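 Here the drug-naive KB-3-1 line serves as comparator for MDR sub-line selectivity; cells received compound titrations, 72 h at 37 °C, then CellTiter-Glo readout.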
# TDP1 cell CPT: DT40-hTDP1 cell growth loss with CPT; AID 686979; Potency, µM (top dose mostly 46.2 µM), for inactives: top-dose activity change, negative = growth inhibition, usual class: inhibitors; 420,000 compounds, 12% hits; chicken DT40 Tdp1-/-;hTDP1 cells + 20 nM CPT, ATP luminescence, 48 h; also: nearly all actives have a fitted effect of over 55% in size
#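 Chicken DT40 Tdp1-/- cells stably complemented with human TDP1 were seeded at 400 cells/well in medium containing 20 nM camptothecin, exposed to pin-transferred compounds, and grown at 37 °C for at least 48 hr. Viability was read as ATP luminescence.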
# * marks the source's active call; other numbers are inactive results; i = inactive; ? = inconclusive; · = no result shown; ! = a repeat was not active. Calls follow the shape of the dose curve; as a rule, active = well fitted curve in the direction sought with a large enough effect; inconclusive = small, poorly fitted or top-dose-only effect, or another doubt; inactive = no such curve, though single readings can be large; an effect the other way counts as inactive or inconclusive. Unless noted, % is scaled to controls: 0 for no effect and ±100 for the full control effect; potency is read from the fitted curve at half-maximal effect.
SMILES,DT40 TDP1 no CPT,HT1080NT lethal,HT1080 IDH1KD tx,KB-V1 MDR tox,KB-3-1 cytotox,TDP1 cell CPT
CCC1Oc2ccccc2N(CC(=O)NCCC2=CCCCC2)C1=O (stereo not drawn),26µM*,-1%,-7%,i,i,16µM*
O=C(Nc1sc2c(c1C(=O)NCc1cccnc1)CCCC2)c1cc(=O)c2ccccc2o1,?,·,·,i,i,?
Cc1nn(-c2ccccc2)c2c1C(c1ccc([N+](=O)[O-])cc1)N1C(=N2)C(=O)Nc2ccccc21 (stereo not drawn),15µM*,-17%,-25%,18µM*,23µM*,?
O=C(O)c1cc(NC(=O)c2ccc(Cl)c([N+](=O)[O-])c2)cc(C(=O)O)c1,-16%,24%,24%,i,i,26%
Nc1ccc(-c2cc3ccccc3[nH]2)cc1,-27%,·,·,i,?,-1%
COc1ccc(C)cc1NC(=O)C(Sc1nnc(Nc2cc(C)ccc2OC)s1)c1ccccc1 (stereo not drawn),?,3%,2%,i,i,?
O=C(NC1CCCC1)C(c1ccc(F)cc1)N(Cc1ccccc1Cl)C(=O)CCl (stereo not drawn),3.3µM*,?,?,15µM*,?,5.8µM*
CCCS(=O)(=O)NC(=O)C1(C)CCN(C(=O)c2c(-c3ccccc3)noc2C)C1 (stereo not drawn),-3%,20%,8%,i,i,6%
CC(C)(C)OC(=O)C(Cl)(C(=O)OC(C)(C)C)c1ccc2nnnn2n1,?,?,18µM*,i,i,?
COc1ccc(-c2nc(SCC(=O)NC3CCCC3)c(-c3ccc(OC)cc3)[nH]2)cc1,16µM*,-2%,0%,i,?,?
O=C(COCc1cc(-c2ccc3c(c2)OCO3)on1)N1CCN(c2cccc(C(F)(F)F)c2)CC1,23µM*!,?,?,i,?,13µM*
O=S(=O)(N[C@H]1C[C@@H](NS(=O)(=O)OCC(Cl)(Cl)Cl)C2CCCCC21)OCC(Cl)(Cl)Cl (stereo partly drawn),23µM*,-8%,-11%,i,?,?
CCCCCCCCN1C(=O)[C@H](CC(=O)NCc2cccc3ccccc23)C[C@@]2(C(=O)OCC)CCC=C12,21µM*,?,?,?,i,?
Cc1ccc(-c2n[nH]c3c2C(c2ccccc2Cl)N(c2ccc(C(=O)O)cc2)C3=O)cc1 (stereo not drawn),?,·,·,?,i,-23%
CCCCNC(=O)C1(C)CCN1C(=O)c1cccc2c1OCCO2 (stereo not drawn),-8%,5%,26%,i,i,0%
CCC(Sc1nc2c(sc3ccccc32)c(=O)n1CCc1ccc(OC)c(OC)c1)C(=O)N(CC)CC (stereo not drawn),5.8µM*,·,·,i,i,6.5µM*
O=C(O)CSc1cccc[n+]1[O-],?,8%,1%,i,i,-4%
Cc1c(CCNC(=O)c2ccc(C(C)(C)C)cc2)sc2nc(-c3ccc(F)cc3)nn12,13µM*,·,·,·,·,15µM*
COc1cc(/C=C(\C#N)c2nc3ccc(C)cc3[nH]2)cc([N+](=O)[O-])c1O,21µM*,-14%,-7%,i,i,?
Cc1cccc2nc(CSc3ccccc3N)cn12,?,-9%,1%,i,i,-9%
O=C(CCCN1C(=O)c2ccccc2C1=O)N1CCc2ccccc2C1,7%,3%,-2%,i,i,-20%
COc1cc(OC)c2c(=O)c(OC)c(-c3ccc(OC)c(OC)c3)oc2c1,?,-10%,-8%,i,i,?
COc1ccc(CCNC(=O)Nc2ccc3c(c2)c(=O)n(C)n3CC=C(C)C)cc1OC,?,22%,17%,i,i,?
